# The source made the active and inactive calls. How the calls were made is not given here.
# Molecular target: Pantothenate synthetase (Mycobacterium tuberculosis (strain ATCC 25618 / H37Rv)) (UniProt P9WIL5)
# Experiment: Coupled enzyme confirmation of inhibitors against recombinant Mtb PanC (AID 375);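 further: 0% = full reaction with vehicle and 100% = no enzyme background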
# Details: coupled enzyme assay; at 10 µM, active compounds read high
# Pantothenate synthetase (Mycobacterium tuberculosis (strain ATCC 25618 / H37Rv)), sequence (P9WIL5 whole entry, looked up): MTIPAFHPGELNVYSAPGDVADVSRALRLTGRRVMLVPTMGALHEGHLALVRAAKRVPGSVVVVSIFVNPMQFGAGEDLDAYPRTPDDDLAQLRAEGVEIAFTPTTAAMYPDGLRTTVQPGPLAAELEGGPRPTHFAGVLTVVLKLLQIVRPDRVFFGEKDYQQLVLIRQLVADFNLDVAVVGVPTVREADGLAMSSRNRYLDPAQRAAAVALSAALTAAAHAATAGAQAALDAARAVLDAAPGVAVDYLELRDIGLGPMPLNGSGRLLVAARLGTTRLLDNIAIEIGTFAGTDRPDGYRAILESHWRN
row,Structure (SMILES),inhibition
1,O=C(NCc1ccccc1)C1CCCN(S(=O)(=O)c2cccnc2)C1 (stereo not given),0% (inactive)
2,O=C(c1cccc2c1C(=O)N(Cc1cccnc1)C2)N1CCN(c2ccccc2)CC1,8% (inactive)
3,CCC(=O)OCCn1c(=O)c2cc3c(=O)n(CCOC(=O)CC)c(=O)c3cc2c1=O,0% (inactive)
4,O=C(O)c1ccc(-c2ccc(O)c(F)c2)cc1,1% (inactive)
5,COC(=O)c1ccccc1NC(=O)COc1ccc(S(=O)(=O)N2CCCC2)cc1C,0% (inactive)
6,CC1(C)CC(=O)C2=C(C1)N(CC1CCCO1)C(=O)C2(O)C(F)(F)F (stereo not given),0% (inactive)
7,Cc1cc(C)nc(SCCS(=O)Cc2ccc(Cl)cc2)n1 (stereo not given),0% (inactive)
8,Cc1nc(-c2cccc(N)c2)cs1,0% (inactive)
9,Cc1ccc(F)cc1NC(=O)c1cccc2nccnc12,1% (inactive)
10,O=C(c1cc(S(=O)(=O)N2CCOCC2)ccc1F)N1CCCc2ccccc21,1% (inactive)
11,O=S1(=O)C=C(Sc2nc3ccccc3s2)c2ccccc21,0% (inactive)
12,C[C@]12CCC(=O)C=C1CC[C@@H]1[C@@H]2[C@@H](O)C[C@@]2(C)[C@H]1CC[C@]2(O)C(=O)CO,0% (inactive)
13,CCOC(=O)Cn1c(CN(C)Cc2ccccc2)nc2c1c(=O)n(C)c(=O)n2C,5% (inactive)
14,COc1ccc(C2NC(c3ccc(OC)c(OC)c3OC)C(C)C(=O)C2C)c(OC)c1OC (stereo not given),0% (inactive)
15,N=c1c(C(=O)NCc2ccc3c(c2)OCO3)cc2c(=O)n3ccccc3nc2n1Cc1cccnc1,2% (inactive)
16,CCCCn1c(SCC(=O)OCC)nc2c1c(=O)[nH]c(=O)n2C,2% (inactive)
17,O=C(O)c1ccc(COc2c(F)c(F)c(F)c(F)c2F)o1,0% (inactive)
18,CCC1(CC)C(=O)N(C)C(=O)NC1=NCc1ccccc1,0% (inactive)
19,CCCN(CCC)CCNC(=O)c1cc2c(=O)n(C)c3ccccc3c2n1C,0% (inactive)
20,CCOC(=O)N1CCN(c2c(N3CCN(c4ccccc4OC)CC3)c(=O)c2=O)CC1,0% (inactive)

row,Structure (SMILES),inhibition
1,Cc1ccc2nc(-c3ccc4c(c3)OCCO4)cc(C(=O)O)c2c1,0% (inactive)
2,Cc1[nH]nc2c1C(=O)CCC2,0% (inactive)
3,CC(C)CN(CC(C)C)C(=O)C12CCC(C)(C(=O)C1)C2(C)C (stereo not given),3% (inactive)
4,CC(=O)Nc1ccc(OCC(O)Cn2nc(C)nc2C)cc1 (stereo not given),4% (inactive)
5,Nc1nc(Cl)nc2c1ncn2[C@@H]1O[C@H](CO)[C@@H](O)[C@H]1O,3% (inactive)
6,O=C(NC1CCCC1)C1CCCN(S(=O)(=O)c2cccc3cccnc23)C1 (stereo not given),2% (inactive)
7,CCn1c(SCC(=O)c2ccc(C)cc2)nnc1-c1ccoc1C,2% (inactive)
8,Cc1nc2sc(C(c3cccc(F)c3)N3CCOCC3)c(O)n2n1 (stereo not given),0% (inactive)
9,CCCCn1c(NC(=O)CC)c(C#N)c2nc3ccccc3nc21,4% (inactive)
10,CCn1c(SCC(=O)N2c3ccccc3CCc3ccccc32)nc2c1c(=O)n(C)c(=O)n2C,1% (inactive)
11,COCCN(C(=O)CCC(=O)Nc1ccccn1)C(C(=O)NC1CCCC1)c1ccc(OC)cc1 (stereo not given),0% (inactive)
12,CC1=C(C(=O)Nc2ccccc2)C(c2ccco2)C(C#N)=C(SCC(=O)Nc2cccc(C)c2C)N1 (stereo not given),1% (inactive)
13,COC(=O)c1cccc(Nc2cc(C)nc(-c3ccccc3O)n2)c1,1% (inactive)
14,CCOC(=O)c1cc2c(=O)n3cccc(C)c3nc2n(CCc2ccccc2)c1=N,0% (inactive)
15,O=C(Nc1nnc(N2CCCCCC2)s1)c1cc(-c2ccc(Br)cc2)on1,12% (inactive)
16,Cc1ccc(S(=O)(=O)CC2CSc3nnc(C)c(=O)n32)cc1 (stereo not given),0% (inactive)
17,C=CCn1c(=O)c2ccccc2n2c(SCC(=O)Nc3cc(C)on3)nnc12,0% (inactive)
18,CCn1c(SCC(=O)Nc2ccccc2N2CCCCC2)nc2c1c(=O)n(C)c(=O)n2C,2% (inactive)
19,CNCCC=C1c2ccccc2CCc2ccccc21,0% (inactive)
20,COc1ccc(OC)c(C2=NOC(C(=O)Nc3c(C)n(C)n(-c4ccccc4)c3=O)C2)c1 (stereo not given),2% (inactive)
